Data on eleven molecules can be found in PubChem BioAssay (NCATS).

Inconclusive results are not listed. Calls of active or inactive are those of the source. Calls follow the shape of the dose curve; as a rule, active = well fitted curve in the direction sought with a large enough effect; inconclusive = small, poorly fitted or top-dose-only effect, or another doubt; inactive = no such curve, though single readings can be large; an effect the other way counts as inactive or inconclusive.

Test [1] concerns the target Metallo-beta-lactamase type 2 (Klebsiella pneumoniae) (UniProt C7C422). The experiment in a line: qHTS to identify inhibitors of the New Delhi Metallo-beta-lactamase (NDM): assay validation screen against the NCATS LOPAC Collection (AID 1794843).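 Also: nitrocefin turnover by NDM-1 measured as 485 nm absorbance at plateau.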 The following applies: NDM-1 enzyme, nitrocefin hydrolysis, absorbance 485 nm; series mostly up to 38.4 µM. An outline of the steps:
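NDM-1 at 2 nM final in 50 mM HEPES pH 7.0, 1 uM ZnSO4, 0.01% Tween20, preincubated with LOPAC compounds pinned in DMSO; 50 uM nitrocefin (stock) added. Hydrolysis read as absorbance at 485 nm in the plateau phase.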

The target of test [2] is Glutathione peroxidase 1 (Homo sapiens) (UniProt P07203). The experiment in a line: Primary qHTS Assay for Inhibitors of Recombinant Selenoprotein Glutathione Peroxidase 1 (GPX1) (AID 1845191). Also: nearly all actives have a fitted effect of over 65% in size. Also: potency is read from the fitted curve at half-maximal effect. The following applies: recombinant GPX1, GR-coupled NADPH fluorescence, 15 min; series mostly up to 48.8 µM. Put shortly:
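GPX1 10 nM, GR 100 nM, GSH 1 mM, NADPH 0.5 mM, CHP 0.5 mM (final). 30-min cpd preincubation, RT. Ex340/Em450 read t=0, t=15 min.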

Test [3] addresses Phospholipid hydroperoxide glutathione peroxidase GPX4 (Homo sapiens) (UniProt P36969). The experiment in a line: Primary qHTS Assay for Inhibitors of Recombinant Selenoprotein Glutathione Peroxidase 4 (GPX4) (AID 1845192). Also: nearly all actives have a fitted effect of over 65% in size. To be noted: recombinant GPX4, GR-coupled NADPH fluorescence, 15 min; series mostly up to 50 µM. Put shortly: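 qHTS, GR-coupled: GPX4 200 nM + cpd 30 min RT → GSH 1 mM, NADPH 0.5 mM, GR 100 nM → CHP 0.5 mM start; fluor 340/450 at t0 and t15 min; no-enzyme wells as control.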
For orientation: Quantitative high-throughput screening tests each substance at several concentrations.

Test [4] addresses Luciferin 4-monooxygenase (Photinus pyralis) (UniProt P08659). The experiment in a line: Primary firefly luciferase (FLuc) qHTS assay for identification of artifact compounds. (AID 1845220). Also: nearly all actives have a fitted effect of over 60% in size. The following applies: purified firefly luciferase, luminescence, 5 min; series mostly up to 54.1 µM. Put shortly:
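Reaction readout was CCD-imaged luminescence, taken 5 min after adding 10 nM purified firefly enzyme to compound-treated wells holding 10 uM luciferin and ATP in pH 7.6 buffer.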

Test [5] concerns Nanoluciferase (engineered Oplophorus gracilirostris luciferase). The experiment in a line: Primary Nanoluciferase (NLuc) qHTS assay for identification of artifact compounds. (AID 1845222). The following applies: NLuc-conditioned medium, Nano-Glo luminescence, 5 min; series mostly up to 54.1 µM. Put shortly: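 Concentration-response data were obtained by luminescence after 5 min with Nano-Glo substrate at 1:100. The enzyme was diluted S16 NLuc-expressing cell medium, preincubated with compound for 15 min at RT. Curves were fitted with a 4-parameter Hill model.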

Test [6] in a line: Primary fluorescence-based thiol-reactive (MSTI) qHTS assay for identification of artifact compounds. (AID 1845221).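 Also: thiol-reactive compounds lower the probe fluorescence signal; nearly all actives have a fitted effect of over 65% in size.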 To be noted: MSTI thiol-reactivity probe, 1 h; series mostly up to 53.8 µM. An outline of the steps: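 Curve-fitted percent inhibition (4-parameter Hill) derived from fluorescence, Ex 525/Em 598 nm, scaled with Acetyl-MSTI and MSTI; 1 h incubation at room temperature.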

The nature of test [7]: Primary redox qHTS assay for identification of artifact compounds. (AID 1845223). To be noted: Amplex Red/HRP redox cycling with DTT, fluorescence; series mostly up to 53.8 µM. Put shortly: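 Redox-cycling detection via DTT (250 uM final) oxidation coupled to Amplex Red (25 uM)/HRP (250 mU/mL) in HBSS. 15 min preincubation plus 30 min after DTT, room temperature. Ex/Em 525/598 nm; 4-parameter Hill fit against DMSO and 10 uM DA3003.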

Sequence of Metallo-beta-lactamase type 2 (Klebsiella pneumoniae) (C7C422 whole entry, looked up): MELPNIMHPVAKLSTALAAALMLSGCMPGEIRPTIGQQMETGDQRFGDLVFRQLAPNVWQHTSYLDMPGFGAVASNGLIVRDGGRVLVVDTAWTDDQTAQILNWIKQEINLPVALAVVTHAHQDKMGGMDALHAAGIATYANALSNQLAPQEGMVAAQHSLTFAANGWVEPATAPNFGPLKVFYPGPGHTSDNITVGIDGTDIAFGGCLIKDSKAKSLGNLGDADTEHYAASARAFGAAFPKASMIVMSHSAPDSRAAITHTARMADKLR
Sequence of Phospholipid hydroperoxide glutathione peroxidase GPX4 (Homo sapiens) (P36969 whole entry, looked up): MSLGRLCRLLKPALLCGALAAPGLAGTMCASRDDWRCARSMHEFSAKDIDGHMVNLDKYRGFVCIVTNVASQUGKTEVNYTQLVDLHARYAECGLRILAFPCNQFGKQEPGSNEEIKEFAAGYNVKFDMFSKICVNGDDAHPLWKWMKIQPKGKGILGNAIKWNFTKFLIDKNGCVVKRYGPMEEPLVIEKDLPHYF
Sequence of Glutathione peroxidase 1 (Homo sapiens) (P07203 whole entry, looked up): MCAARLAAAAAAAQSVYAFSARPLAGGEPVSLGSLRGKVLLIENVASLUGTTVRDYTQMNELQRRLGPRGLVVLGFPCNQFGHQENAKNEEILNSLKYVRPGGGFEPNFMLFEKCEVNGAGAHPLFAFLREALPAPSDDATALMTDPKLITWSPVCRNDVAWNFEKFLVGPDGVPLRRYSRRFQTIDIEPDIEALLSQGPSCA

On to `CC(C)C(=O)c1c(C(C)C)nn2ccccc12`, for which the call in test [1] was inactive. In addition, the Potency result in test [2] and in test [3] was “inactive” throughout.

Take `CO/N=C(\C(=O)N[C@@H]1C(=O)N2C(C(=O)O)=C(CSc3nc(=O)c(O)nn3C)CS[C@H]12)c1csc(N)n1`: in test [2], the Potency is 9.04 µM (active).

For the molecule `C[C@]12C[C@H](O)[C@H]3[C@@H](CCC4=CC(=O)CC[C@@]43C)[C@@H]1CC[C@@H]2C(=O)CO`, in test [1], the result was inactive. For the same molecule, the Potency entry in test [2] and in test [3] was “inactive” throughout.

`O=C1NC(=O)[C@@]2(CCOc3ccc(F)cc32)N1`: in test [1], the molecule was called inactive. Also, the Potency result in test [2] and in test [3] was “inactive” each time.

With `CN(C)CC[C@@H](c1ccc(Cl)cc1)c1ccccn1`, the molecule was called inactive in test [1]. Also, the Potency result in test [2] and in test [3] was “inactive” each time.

With `CNC(=O)Oc1ccc2c(c1)[C@]1(C)CCN(C)[C@@H]1N2C`, the result in test [1], in test [4] and in test [5] was inactive. Moreover, the Potency entry in test [2] and in test [3] was “inactive” in each case.

Turning to `CC(CN1c2ccccc2Sc2ccccc21)N(C)C` (centres undefined), in test [1], the molecule was classed as inactive. In addition, the Potency result in test [2] and in test [3] was “inactive” each time.

For `CCN(CC)CCNC(=O)c1cc(Cl)c(N)cc1OC`, the molecule was called inactive in test [1], in test [4], in test [5] and in test [7]. In addition, the Potency entry in test [2], in test [3] and in test [6] was “inactive” throughout.

With `COCCOC(=O)C1=C(C)NC(C)=C(C(=O)OC/C=C/c2ccccc2)C1c1cccc([N+](=O)[O-])c1` (centres undefined), in test [1], the outcome was inactive. In addition, the Potency result in test [2] and in test [3] was “inactive” in each case.

Regarding `Cc1cc(N)c2ccccc2[n+]1CCCCCCCCCC[n+]1c(C)cc(N)c2ccccc21`, the molecule was classed as inactive in test [1], in test [4], in test [5] and in test [7]. The Potency entry in test [2], in test [3] and in test [6] was “inactive” each time.

Take `CC(=O)O[C@@]12CO[C@@H]1C[C@H](O)[C@@]1(C)C(=O)[C@H](O)C3=C(C)[C@@H](OC(=O)[C@H](O)[C@@H](NC(=O)OC(C)(C)C)c4ccccc4)C[C@@](O)([C@@H](OC(=O)c4ccccc4)[C@H]21)C3(C)C`: the Potency entry in test [2] was “inactive”.
